PubChem BioAssay (EPA / NIEHS)
Values joined by “and” are separate entries in the source; they are usually repeats but may differ in a detail not shown here. Identical values can stand only once. Inconclusive results are not listed. Where a structure was tested more than once in an assay, its records may differ in their call. Active and inactive are the calls of the source. The calls were made as follows, unless noted: active = hit-call score of the fitted dose curve at least 0.9, where 1 is the maximum; inconclusive = response in the unintended direction; inactive = score below 0.9.

Columns and labels:
[1] = biological target: human Peroxisome Proliferator-activated Receptor delta (PPARd), PPARD (gene 5467) (UniProt Q03181); assay: ATG_PPARd_TRANS: Attagene TRANS-FACTORIAL HepG2 Assay for human Peroxisome Proliferator-activated Receptor delta (PPARd) (AID 2283002)
Procedure, shortened: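 Transient HepG2 transfection (multiple GAL4-UAS RTUs, chimeric receptor-Gal4); 24 h dosing; total RNA → oligo(dT) RT → PCR → 6-FAM primer extension → HpaI cut → CE. Positive direction vs DMSO.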

[2] = biological target: Peroxisome proliferator-activated receptor gamma (Homo sapiens) (UniProt P37231); assay: ATG_PPARg_TRANS: Attagene TRANS-FACTORIAL HepG2 Assay for human Peroxisome Proliferator-activated Receptor-gamma (PPARg) (AID 2283007)
Procedure, shortened: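 Transient transfection of HepG2 with GAL4-UAS-driven reporter units; chemical dosing 24 h; total RNA → oligo(dT) RT → PCR with reporter primers → 6-FAM primer extension → HpaI digest 2 h 37 C → capillary electrophoresis. Positive direction vs DMSO.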

[3] = biological target: Nuclear receptor subfamily 1 group I member 2 (Homo sapiens) (UniProt O75469); assay: ATG_PXR_TRANS: Attagene TRANS-FACTORIAL HepG2 Assay for human Pregnane X Receptor (PXR) (AID 2283008)
Procedure, shortened: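 Trans-factorial format: exogenous NR-Gal4 fusion activity, not endogenous factor, in transfected human HepG2 liver cells. After 24 h dosing, RNA isolated, reverse-transcribed, amplified and resolved by capillary electrophoresis; induction scored versus DMSO.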

[4] = biological target: sheep Cyclooxygenase-1 (Cox1), PTGS1 (gene 443551) (UniProt P05979); assay: NVS_ENZ_oCOX1: NovaScreen (NVS) Enzymatic Assay for sheep Cyclooxygenase-1 (Cox1) (AID 2283239);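 also: actives reduce cyclooxygenase activity so potencies are for inhibitors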
Procedure, shortened: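 COX1 from ovine seminal vesicles, activity read colorimetrically about 0.66 h after dosing. Primary screen in duplicate at 25 uM; actives retested in concentration series; loss of signal fitted versus DMSO.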

[5] = biological target: Norway rat Vesicular Monoamine Transporter (VMAT2), neurotransmitter transporter, Slc18a2 (gene 25549) (UniProt Q01827); assay: NVS_TR_rVMAT2: NovaScreen (NVS) Transporter Assay for Norway rat Vesicular Monoamine Transporter (VMAT2), neurotransmitter transporter (AID 2283376);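 also: actives lower the bound radioligand signal below the DMSO level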
Procedure, shortened: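 Using rat forebrain membranes, specific radioligand binding to VMAT2 was measured by filtration and scintillation counting after 1 hour. Chemicals screened at 25 uM in duplicate, actives retested in concentration series, DMSO baseline.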

[6] = CCTE_Harrill_HTTr_Viability_MCF7: CCTE's 6-hour Cell Viability Assessment for the High-Throughput Transcriptomics (HTTr) Platform, in MCF-7 cells cultured in DMEM + 10% fetal bovine serum, Harrill Lab (AID 2284010; active = hit-call score of the fitted dose curve at least 0.9, where 1 is the maximum; inactive = score below 0.9)
Procedure, shortened: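 PI exclusion, high-content imaging; 8-pt dilution series, 6 h exposure; bidirectional fit vs DMSO (neg. ctrl/baseline); gain of signal = loss of membrane integrity.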

[7] = CCTE_Harrill_HTTr_Apoptosis_MCF7: CCTE's 6-hour Apoptosis Assessment for the High-Throughput Transcriptomics (HTTr) Platform, in MCF-7 cells cultured in DMEM + 10% fetal bovine serum, Harrill Lab (AID 2284011; active = hit-call score of the fitted dose curve at least 0.9, where 1 is the maximum; inactive = score below 0.9)
Procedure, shortened: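 MCF-7 cells in DMEM + 10% FBS exposed 6 h to chemicals over an eight-point dilution series. Caspase-3/7 activation imaged by high-content CellEvent Green staining; fitted bidirectionally versus DMSO.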

[8] = biological target: human CYP2C8, CYP2C8 (gene 1558) (UniProt P10632); assay: NVS_ADME_hCYP2C8: NovaScreen (NVS) CYP450-related Enzyme Activity (ADME) Assay for human CYP2C8 (AID 2283104; active = hit-call score of the fitted dose curve at least 0.9, where 1 is the maximum; inactive = score below 0.9)
Chain of human CYP2C8, CYP2C8 (gene 1558) (P10632 whole entry, looked up): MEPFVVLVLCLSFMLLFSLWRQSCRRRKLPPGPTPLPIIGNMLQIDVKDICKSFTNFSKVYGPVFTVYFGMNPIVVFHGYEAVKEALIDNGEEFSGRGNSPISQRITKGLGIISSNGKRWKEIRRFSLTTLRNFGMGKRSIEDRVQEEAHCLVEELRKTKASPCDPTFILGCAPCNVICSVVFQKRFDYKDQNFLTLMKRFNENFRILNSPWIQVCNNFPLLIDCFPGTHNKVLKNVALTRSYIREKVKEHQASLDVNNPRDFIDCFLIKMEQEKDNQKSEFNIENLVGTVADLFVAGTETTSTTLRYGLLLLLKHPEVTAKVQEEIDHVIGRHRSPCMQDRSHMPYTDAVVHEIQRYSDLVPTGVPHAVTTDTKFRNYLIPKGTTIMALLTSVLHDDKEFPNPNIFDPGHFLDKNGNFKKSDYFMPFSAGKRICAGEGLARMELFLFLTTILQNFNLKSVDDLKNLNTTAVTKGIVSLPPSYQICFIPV
Procedure, shortened: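 Fluorescence readout of substrate turnover by recombinant CYP2C8 after 0.5 h, baseline acetonitrile. Single-concentration duplicate screen at 10 uM preceded singleton concentration series (max 20 uM) for compounds passing the inhibition threshold.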

[9] = biological target: human Matrix Metalloproteinase-1 (MMP1), MMP1 (gene 4312) (UniProt P03956); assay: NVS_ENZ_hMMP1: NovaScreen (NVS) Enzymatic Assay for human Matrix Metalloproteinase-1 (MMP1) (AID 2283181)
Procedure, shortened: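 Cell-free fluorescent substrate assay of human MMP1, read after 1 h. A single 25 uM duplicate screen was followed by concentration series to a maximum of 50 uM for actives meeting threshold; inhibition analysed against DMSO baseline.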

[10] = biological target: Cellular tumor antigen p53 (Homo sapiens) (UniProt P04637); assay: TOX21_p53_BLA_p2_ratio: Tox21 HCT-116 p53 Agonism Beta-lactamase Assay, Ratio, Phase 2 (AID 2283592)
Chain of Cellular tumor antigen p53 (Homo sapiens) (P04637 whole entry, looked up): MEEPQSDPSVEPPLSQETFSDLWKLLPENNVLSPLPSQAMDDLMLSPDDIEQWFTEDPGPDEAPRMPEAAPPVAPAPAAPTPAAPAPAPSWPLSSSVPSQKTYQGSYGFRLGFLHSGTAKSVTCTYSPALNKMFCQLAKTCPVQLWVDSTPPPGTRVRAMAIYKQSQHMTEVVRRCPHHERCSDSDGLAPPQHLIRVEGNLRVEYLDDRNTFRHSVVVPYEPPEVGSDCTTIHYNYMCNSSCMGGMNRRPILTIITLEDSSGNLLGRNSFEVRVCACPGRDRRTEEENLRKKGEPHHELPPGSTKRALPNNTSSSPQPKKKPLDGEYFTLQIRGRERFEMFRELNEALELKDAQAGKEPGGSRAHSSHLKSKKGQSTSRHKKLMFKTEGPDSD
Procedure, shortened: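 First, HCT116 reporter cells settle for 5 h at 37C. Next, DMSO compound solutions are pinned in (217-fold dilution) and left 16 h. Finally, CCF4-AM substrate is loaded 2 h at room temperature and the 460/530 nm ratio read.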

[11] = biological target: Cellular tumor antigen p53 (Homo sapiens) (UniProt P04637); assay: TOX21_p53_BLA_p3_ratio: Tox21 HCT-116 p53 Agonism Beta-lactamase Assay, Ratio, Phase 3 (AID 2283596)
Procedure, shortened: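 Cells were seeded at 4000/well, rested 5 h at 37C, then dosed with DMSO compound solutions (217-fold dilution) for 16 h. CCF4-AM substrate was loaded for 2 h at room temperature, and the 460/530 nm emission ratio was fitted for gain of signal versus DMSO.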

[12] = biological target: Cellular tumor antigen p53 (Homo sapiens) (UniProt P04637); assay: TOX21_p53_BLA_p5_ratio: Tox21 HCT-116 p53 Agonism Beta-lactamase Assay, Ratio, Phase 5 (AID 2283599)
Procedure, shortened: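 Beta-lactamase reporter ratio (blue 460 nm over green 530 nm, 405 nm excitation) after 2 h CCF4-AM loading, in HCT-116 cells exposed 16 h at 37 C to compounds pinned at 217-fold dilution. Increases relative to DMSO baseline scored.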

[13] = biological target: Cellular tumor antigen p53 (Homo sapiens) (UniProt P04637); assay: TOX21_p53_BLA_p4_ratio: Tox21 HCT-116 p53 Agonism Beta-lactamase Assay, Ratio, Phase 4 (AID 2283601)
Procedure, shortened: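 Signal is the blue/green (460nm/530nm) ratio of cleaved versus uncleaved CCF4-AM substrate, read after 2 h substrate loading. Cells were HCT116 carrying the p53-responsive beta-lactamase reporter, dosed 16 h at 37C, 5% CO2; CellTiter-Glo measured in parallel.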

[14] = biological target: human Ephrin type-B Receptor 2 (EphB2), EPHB2 (gene 2048) (UniProt P29323); assay: NVS_ENZ_hEphB2: NovaScreen (NVS) Enzymatic Assay for human Ephrin type-B Receptor 2 (EphB2) (AID 2283156)
Chain of human Ephrin type-B Receptor 2 (EphB2), EPHB2 (gene 2048) (P29323 whole entry, looked up): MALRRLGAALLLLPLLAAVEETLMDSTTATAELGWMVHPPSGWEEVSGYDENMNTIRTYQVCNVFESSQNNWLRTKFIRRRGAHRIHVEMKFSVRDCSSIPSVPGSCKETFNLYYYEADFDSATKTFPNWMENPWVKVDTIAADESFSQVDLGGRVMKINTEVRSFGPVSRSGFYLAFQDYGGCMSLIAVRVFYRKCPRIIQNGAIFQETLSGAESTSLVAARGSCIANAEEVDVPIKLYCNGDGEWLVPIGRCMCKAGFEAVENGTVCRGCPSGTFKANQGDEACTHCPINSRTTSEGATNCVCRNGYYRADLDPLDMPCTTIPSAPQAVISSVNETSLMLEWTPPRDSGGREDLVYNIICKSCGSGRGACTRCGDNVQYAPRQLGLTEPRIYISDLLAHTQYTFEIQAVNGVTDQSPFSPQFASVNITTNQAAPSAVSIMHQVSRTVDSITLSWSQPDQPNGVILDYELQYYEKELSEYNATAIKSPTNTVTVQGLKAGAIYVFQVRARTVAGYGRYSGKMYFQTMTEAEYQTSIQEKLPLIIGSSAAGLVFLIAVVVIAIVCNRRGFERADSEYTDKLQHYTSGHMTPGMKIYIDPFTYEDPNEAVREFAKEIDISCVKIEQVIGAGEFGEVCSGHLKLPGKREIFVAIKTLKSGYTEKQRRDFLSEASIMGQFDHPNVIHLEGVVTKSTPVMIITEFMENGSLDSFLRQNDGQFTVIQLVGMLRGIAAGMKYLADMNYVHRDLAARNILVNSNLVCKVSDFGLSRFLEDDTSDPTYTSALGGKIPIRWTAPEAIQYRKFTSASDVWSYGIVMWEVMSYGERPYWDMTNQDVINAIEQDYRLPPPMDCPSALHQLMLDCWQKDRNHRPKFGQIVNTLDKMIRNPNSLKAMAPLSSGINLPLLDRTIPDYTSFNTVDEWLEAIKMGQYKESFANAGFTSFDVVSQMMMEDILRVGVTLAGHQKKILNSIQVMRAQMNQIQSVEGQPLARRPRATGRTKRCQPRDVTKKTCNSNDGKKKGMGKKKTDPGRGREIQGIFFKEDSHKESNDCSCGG
Procedure, shortened: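 Compounds were first tested in duplicate at 25 uM, with hits rerun singly in concentration series up to 50 uM. Enzyme activity on fluorescent substrate was read at 1 h by mobility-shift separation, scored as signal loss relative to DMSO.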

[15] = biological target: human Fibroblast Growth Factor Receptor 1 (FGFR1), FGFR1 (gene 2260) (UniProt P11362); assay: NVS_ENZ_hFGFR1: NovaScreen (NVS) Enzymatic Assay for human Fibroblast Growth Factor Receptor 1 (FGFR1) (AID 2283159);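 also: hits lower the signal so potencies describe inhibitors of the kinase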
Chain of human Fibroblast Growth Factor Receptor 1 (FGFR1), FGFR1 (gene 2260) (P11362 whole entry, looked up): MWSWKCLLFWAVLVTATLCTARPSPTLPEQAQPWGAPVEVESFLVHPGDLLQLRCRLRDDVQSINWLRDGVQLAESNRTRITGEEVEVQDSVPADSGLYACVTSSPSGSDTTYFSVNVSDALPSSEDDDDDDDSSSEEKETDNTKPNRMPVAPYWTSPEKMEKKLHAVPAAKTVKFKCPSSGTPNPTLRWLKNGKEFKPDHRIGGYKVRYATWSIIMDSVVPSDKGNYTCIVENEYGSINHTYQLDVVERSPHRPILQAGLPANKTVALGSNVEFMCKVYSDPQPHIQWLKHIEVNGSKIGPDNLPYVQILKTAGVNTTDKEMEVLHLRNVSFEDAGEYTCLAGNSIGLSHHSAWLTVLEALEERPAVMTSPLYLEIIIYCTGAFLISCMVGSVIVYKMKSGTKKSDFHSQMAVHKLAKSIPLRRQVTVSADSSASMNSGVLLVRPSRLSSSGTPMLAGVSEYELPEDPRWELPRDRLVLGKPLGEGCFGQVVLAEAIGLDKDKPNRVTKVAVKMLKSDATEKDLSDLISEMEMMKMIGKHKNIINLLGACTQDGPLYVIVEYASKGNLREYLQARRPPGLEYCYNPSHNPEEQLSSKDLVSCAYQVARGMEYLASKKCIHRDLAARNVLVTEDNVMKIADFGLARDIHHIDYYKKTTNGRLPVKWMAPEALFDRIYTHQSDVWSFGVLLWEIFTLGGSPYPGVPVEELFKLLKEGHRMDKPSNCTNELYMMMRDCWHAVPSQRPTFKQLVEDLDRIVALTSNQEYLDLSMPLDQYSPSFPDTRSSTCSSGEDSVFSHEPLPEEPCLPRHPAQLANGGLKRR
Procedure, shortened: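 Cell-free recombinant kinase with fluorescent substrate, product separated by electrophoretic mobility shift; read 1 hour after dosing, loss of signal relative to DMSO. Initial screen in duplicate at 25 uM, actives followed in concentration series.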

[16] = biological target: human NIMA (Never In Mitosis Gene A)-Related Kinase 2 (NEK2), NEK2 (gene 4751) (UniProt P51955); assay: NVS_ENZ_hNEK2: NovaScreen (NVS) Enzymatic Assay for human NIMA (Never In Mitosis Gene A)-Related Kinase 2 (NEK2) (AID 2283188)
Chain of human NIMA (Never In Mitosis Gene A)-Related Kinase 2 (NEK2), NEK2 (gene 4751) (P51955 whole entry, looked up): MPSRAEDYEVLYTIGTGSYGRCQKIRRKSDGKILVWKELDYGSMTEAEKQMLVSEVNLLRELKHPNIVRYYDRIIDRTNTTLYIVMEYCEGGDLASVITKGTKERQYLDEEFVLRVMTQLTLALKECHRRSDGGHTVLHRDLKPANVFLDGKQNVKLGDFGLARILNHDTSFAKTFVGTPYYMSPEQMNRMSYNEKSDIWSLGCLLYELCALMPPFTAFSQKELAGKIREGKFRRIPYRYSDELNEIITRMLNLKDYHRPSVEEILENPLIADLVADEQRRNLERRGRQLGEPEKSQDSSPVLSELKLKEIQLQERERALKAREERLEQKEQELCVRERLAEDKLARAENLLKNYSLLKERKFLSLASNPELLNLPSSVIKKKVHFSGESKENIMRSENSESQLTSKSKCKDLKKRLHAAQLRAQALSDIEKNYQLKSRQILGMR
Procedure, shortened: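 Compounds were first screened in duplicate at 25 uM, with actives followed up in concentration series. Recombinant NEK2 activity, cell-free, was read 1 h after dosing by fluorescence intensity after mobility-shift separation. Signal loss was scored against DMSO.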

[17] = biological target: rat Monoamine Oxidase, MAO-B, Central (MAOBC), Maob (gene 25750) (UniProt P19643); assay: NVS_ENZ_rMAOBC: NovaScreen (NVS) Enzymatic Assay for rat Monoamine Oxidase, MAO-B, Central (MAOBC) (AID 2283238)
Procedure, shortened: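 Actives from a duplicate 25 uM screen went on to singleton concentration-response with a 50 uM maximum. Enzyme source was rat brain tissue MAO-B, assayed cell-free. Radiolabelled product was counted by scintillation 1.17 h post-dose, with signal loss relative to DMSO.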

[18] = biological target: rat CYP1A2, Cyp1a2 (gene 24297) (UniProt P04799); assay: NVS_ADME_rCYP1A2: NovaScreen (NVS) CYP450-related Enzyme Activity (ADME) Assay for rat CYP1A2 (AID 2283115)
Chain of rat CYP1A2, Cyp1a2 (gene 24297) (P04799 whole entry, looked up): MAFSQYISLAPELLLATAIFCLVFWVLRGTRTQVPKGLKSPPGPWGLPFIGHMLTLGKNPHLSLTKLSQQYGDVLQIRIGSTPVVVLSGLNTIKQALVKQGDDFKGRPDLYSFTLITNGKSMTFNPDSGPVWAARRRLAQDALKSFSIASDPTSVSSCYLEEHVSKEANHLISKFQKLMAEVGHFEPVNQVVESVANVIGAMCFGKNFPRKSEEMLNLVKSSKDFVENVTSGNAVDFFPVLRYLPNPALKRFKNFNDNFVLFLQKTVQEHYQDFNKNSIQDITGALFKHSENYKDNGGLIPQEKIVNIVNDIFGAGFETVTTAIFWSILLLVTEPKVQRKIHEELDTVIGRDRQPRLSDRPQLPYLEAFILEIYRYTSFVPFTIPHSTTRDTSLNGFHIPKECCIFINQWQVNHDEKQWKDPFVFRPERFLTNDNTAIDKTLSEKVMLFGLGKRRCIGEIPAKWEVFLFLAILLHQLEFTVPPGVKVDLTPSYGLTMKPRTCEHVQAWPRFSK
Procedure, shortened: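 Primary testing ran in duplicate at 10 uM, with actives re-tested across concentration series. Fluorescence intensity from substrate turnover by recombinant protein, measured 1 hour post-dosing, with signal loss scored against acetonitrile vehicle.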

[19] = tested on: rat Monoamine Oxidase, MAO-A, Peripheral (MAOAP), gene 29253; assay: NVS_ENZ_rMAOAP: NovaScreen (NVS) Enzymatic Assay for rat Monoamine Oxidase, MAO-A, Peripheral (MAOAP) (AID 2283237)
Procedure, shortened: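 Scintillation counting tracked MAO-A activity in a cell-free rat liver mitochondrial membrane prep, read 1.17 hours after compound addition. Single-point duplicate testing at 25 uM preceded concentration-response follow-up; activity was fitted relative to DMSO.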

[20] = biological target: human AMP-activated Protein Kinase, alpha 1 (AMPKa1), PRKAA1 (gene 5562) (UniProt Q13131); assay: NVS_ENZ_hAMPKa1: NovaScreen (NVS) Enzymatic Assay for human AMP-activated Protein Kinase, alpha 1 (AMPKa1) (AID 2283130)
Chain of human AMP-activated Protein Kinase, alpha 1 (AMPKa1), PRKAA1 (gene 5562) (Q13131 whole entry, looked up): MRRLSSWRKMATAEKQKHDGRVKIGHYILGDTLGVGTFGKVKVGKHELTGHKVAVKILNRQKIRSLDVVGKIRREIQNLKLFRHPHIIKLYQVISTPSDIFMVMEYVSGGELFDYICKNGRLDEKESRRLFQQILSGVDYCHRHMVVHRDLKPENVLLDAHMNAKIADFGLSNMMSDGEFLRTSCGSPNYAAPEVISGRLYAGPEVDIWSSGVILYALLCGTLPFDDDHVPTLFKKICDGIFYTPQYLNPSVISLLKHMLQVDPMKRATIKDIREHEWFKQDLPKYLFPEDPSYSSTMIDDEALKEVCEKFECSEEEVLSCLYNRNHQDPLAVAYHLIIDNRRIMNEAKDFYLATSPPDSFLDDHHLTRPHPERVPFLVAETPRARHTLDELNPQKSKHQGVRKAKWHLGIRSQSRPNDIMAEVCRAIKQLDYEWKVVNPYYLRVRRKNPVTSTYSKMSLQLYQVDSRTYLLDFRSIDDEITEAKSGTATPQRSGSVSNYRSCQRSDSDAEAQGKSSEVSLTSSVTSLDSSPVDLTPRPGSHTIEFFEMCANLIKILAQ
Procedure, shortened: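 Compounds were screened in duplicate at 25 uM, and those reaching ~30% inhibition were titrated up to 50 uM. The enzyme was recombinant human AMPKα1, and kinase turnover was read by fluorescence/mobility shift 1 h post-dosing as loss of signal versus DMSO.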

[21] = biological target: human Aurora Kinase A - serine/threonine-protein Kinase 6 (AurA), AURKA (gene 6790) (UniProt O14965); assay: NVS_ENZ_hAurA: NovaScreen (NVS) Enzymatic Assay for human Aurora Kinase A - serine/threonine-protein Kinase 6 (AurA) (AID 2283142)
Procedure, shortened: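 Recombinant human AurA activity read by fluorescence after mobility-shift separation of product from substrate; 1 hour incubation. Chemicals first run in duplicate at 25 uM, then concentration series to 50 uM if over threshold; fitted relative to DMSO.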

[22] = biological target: human Mitogen-Activated Protein Kinase 1 (MAPK 1), MAPK1 (gene 5594) (UniProt P28482); assay: NVS_ENZ_hMAPK1: NovaScreen (NVS) Enzymatic Assay for human Mitogen-Activated Protein Kinase 1 (MAPK 1) (AID 2283175)
Procedure, shortened: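 Cell-free recombinant human MAPK1 enzymatic assay, fluorescence/electrophoretic mobility shift read at 1 h; loss of signal vs DMSO. Primary screen in duplicate at 25 uM; actives (e.g. ≥30% inhibition) run as concentration-response up to 50 uM.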

[23] = biological target: human p21 Activated Kinase 4 (PAK4), PAK4 (gene 10298) (UniProt O96013); assay: NVS_ENZ_hPAK4: NovaScreen (NVS) Enzymatic Assay for human p21 Activated Kinase 4 (PAK4) (AID 2283189)
Chain of human p21 Activated Kinase 4 (PAK4), PAK4 (gene 10298) (O96013 whole entry, looked up): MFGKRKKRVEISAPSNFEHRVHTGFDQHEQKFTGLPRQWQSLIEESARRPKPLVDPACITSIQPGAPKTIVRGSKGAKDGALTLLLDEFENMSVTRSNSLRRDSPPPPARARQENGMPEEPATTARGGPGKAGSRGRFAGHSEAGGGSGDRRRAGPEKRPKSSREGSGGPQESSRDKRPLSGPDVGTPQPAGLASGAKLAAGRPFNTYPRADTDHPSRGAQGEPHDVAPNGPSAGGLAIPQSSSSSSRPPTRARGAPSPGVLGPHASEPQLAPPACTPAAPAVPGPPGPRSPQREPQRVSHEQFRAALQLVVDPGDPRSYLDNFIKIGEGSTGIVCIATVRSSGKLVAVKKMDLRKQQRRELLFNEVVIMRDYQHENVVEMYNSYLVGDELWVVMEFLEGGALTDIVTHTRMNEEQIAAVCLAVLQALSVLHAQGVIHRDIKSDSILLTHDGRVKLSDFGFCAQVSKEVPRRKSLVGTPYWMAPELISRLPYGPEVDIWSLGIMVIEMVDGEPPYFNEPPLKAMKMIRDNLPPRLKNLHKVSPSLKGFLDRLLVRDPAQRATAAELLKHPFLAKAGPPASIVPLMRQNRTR
Procedure, shortened: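 Extracted PAK4 enzyme activity read by fluorescence with mobility-shift separation 1 h after chemical addition. Duplicate single-concentration screen at 25 uM, DMSO as negative control.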

[24] = biological target: human Tyrosine Protein Kinase Receptor Tie-2 (Tie2), TEK (gene 7010) (UniProt Q02763); assay: NVS_ENZ_hTie2: NovaScreen (NVS) Enzymatic Assay for human Tyrosine Protein Kinase Receptor Tie-2 (Tie2) (AID 2283225)
Procedure, shortened: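 Substrate and product were separated by mobility shift and detected by fluorescence after a 1-hour reaction with recombinant Tie2. Chemicals passing a 25 uM single-point screen were titrated to a maximum of 50 uM. Results were normalized to DMSO baseline.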

[25] = biological target: rat Corticotropin Releasing Factor Receptor (CRF), Crhr1 (gene 58959) (UniProt P35353); assay: NVS_GPCR_rCRF: NovaScreen (NVS) G Protein-Coupled Receptor Assay for rat Corticotropin Releasing Factor Receptor (CRF) (AID 2283300)
Procedure, shortened: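 Single-concentration (25 uM, duplicate) radioligand binding on rat cortical membrane preparations, counted by scintillation after 2 h. Activity scored as signal loss relative to DMSO negative control.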

[26] = biological target: human Neonicotinoid receptor (NNR), CHRNA2 (gene 1135) (UniProt Q15822); assay: NVS_LGIC_hNNR_NBungSens: NovaScreen (NVS) Ligand-Gated Ion Channel Assay for human Neonicotinoid receptor (NNR) (AID 2283313)
Procedure, shortened: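 Compounds first screened in duplicate at 25 uM, then actives re-tested in single-replicate dose series up to 50 uM. Binding measured as displacement of specific radioligand from neuroblastoma membrane receptors after 2 h, scintillation read on filters.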

Measured: AC50

O=[N+]([O-])c1ccccc1Cl
inactive: [1] | [2] | [3] | [4] | [5] | [6] | [7]

C=CCOC(Cn1ccnc1)c1ccc(Cl)cc1Cl (configuration not stated)
active: [8] 6.22 µM | [9] 14 µM | [10] 76.1 µM and 72.5 µM | [11] 83 µM and 73.3 µM | [12] 79.4 µM and 77.2 µM | [13] 80.8 µM and 83.9 µM
inactive: [10] | [11] | [12] | [13]

Oc1ccc(C(c2ccc(O)cc2)C(Cl)(Cl)Cl)cc1
active: [8] 1.06 µM | [15] 33.1 µM
inactive: [14] | [16] | [17]

CSC(=O)c1cccc2nnsc12
inactive: [18] | [19]

S=C([S-])NCCNC(=S)[S-].[Mn+2]
active: [20] 8.83 µM | [21] 1.79 µM | [15] 19.1 µM | [22] 5.17 µM | [23] 5.91 µM | [24] 12.9 µM | [25] 12.5 µM
inactive: [26]
